Reference: PubChem BioAssay (EPA / NIEHS)
Calls of active or inactive are those of the source. The calls were made as follows: active = hit-call score of the fitted dose curve at least 0.9, where 1 is the maximum; inactive = score below 0.9.

Assays:
[1] = read-out: Tissue Factor, F3 (gene 2152); test: BSK_CASM3C_TissueFactor: BioMAP Diversity Plus: CASM3C Assay for Tissue Factor Biomarker Activity (AID 2283052); settings: primary human coronary artery smooth muscle cells; actives raise or lower the signal;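 also: cell surface tissue factor protein level read by ELISA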
[2] = read-out: Interferon-gamma inducible Protein 10 (IP10), CXCL10 (gene 3627); test: BSK_hDFCGF_IP10: BioMAP Diversity Plus: hDFCGF Assay for Interferon-gamma inducible Protein 10 (IP10) Biomarker Activity (AID 2283053); settings: primary human foreskin fibroblasts; actives raise or lower the signal
How it was run: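 Primary foreskin fibroblasts, human; 24 h compound exposure; IP-10 by ELISA; bidirectional fit vs DMSO.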

[3] = read-out: Urokinase-type plasminogen activator receptor (uPAR), PLAUR (gene 5329); test: BSK_CASM3C_uPAR: BioMAP Diversity Plus: CASM3C Assay for Urokinase-type plasminogen activator receptor (uPAR) Biomarker Activity (AID 2283054); settings: primary human coronary artery smooth muscle cells; actives raise or lower the signal;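 also: cell-surface uPAR protein level quantified by ELISA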
[4] = read-out: Vascular cell adhesion molecule 1 (VCAM1), VCAM1 (gene 7412); test: BSK_CASM3C_VCAM1: BioMAP Diversity Plus: CASM3C Assay for Vascular cell adhesion molecule 1 (VCAM1) Biomarker Activity (AID 2283055); settings: primary human coronary artery smooth muscle cells; actives raise or lower the signal;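 also: VCAM-1 protein level quantified by ELISA on the cells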
[5] = read-out: Collagen III, COL3A1 (gene 1281); test: BSK_hDFCGF_CollagenIII: BioMAP Diversity Plus: hDFCGF Assay for Collagen III Biomarker Activity (AID 2283056); settings: primary human foreskin fibroblasts; actives raise or lower the signal
How it was run: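 Response relative to DMSO, fitted in both directions, reflects ELISA-measured collagen III in human primary skin fibroblasts 24 h after compound addition.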

[6] = read-out: Epidermal growth factor receptor (EGFR), EGFR (gene 1956); test: BSK_hDFCGF_EGFR: BioMAP Diversity Plus: hDFCGF Assay for Epidermal growth factor receptor (EGFR) Biomarker Activity (AID 2283057); settings: primary human foreskin fibroblasts; actives raise or lower the signal
How it was run: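 hDFCGF system, primary human foreskin fibroblasts; compound 24 h; EGFR measured by ELISA; DMSO = negative control/baseline; bidirectional fitting.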

[7] = read-out: Interleukin-8 (IL8), CXCL8 (gene 3576); test: BSK_hDFCGF_IL8: BioMAP Diversity Plus: hDFCGF Assay for Interleukin-8 (IL8) Biomarker Activity (AID 2283058); settings: primary human foreskin fibroblasts; actives raise or lower the signal
How it was run: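 Fibroblast monolayers (human foreskin, hDFCGF) received test chemical for 24 h before ELISA detection of IL-8; either increases or decreases relative to DMSO count as activity.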

[8] = BSK_hDFCGF_Proliferation: Cell Proliferation Assessment in the BioMAP Diversity Plus: hDFCGF Assay (AID 2283059); settings: primary human foreskin fibroblasts;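 also: curves fitted for both rise and fall of signal versus DMSO baseline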
How it was run: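 This proliferation readout used SRB total-protein staining of human foreskin fibroblasts […], normalized to DMSO with bidirectional curve fitting.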

[9] = read-out: Macrophage colony-stimulating factor (MCSF), CSF1 (gene 1435); test: BSK_hDFCGF_MCSF: BioMAP Diversity Plus: hDFCGF Assay for Macrophage colony-stimulating factor (MCSF) Biomarker Activity (AID 2283060); settings: primary human foreskin fibroblasts; actives raise or lower the signal
How it was run: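 fibroblasts (human foreskin, primary), 24 h post-dose; M-CSF by ELISA; bidirectional fit, DMSO = baseline.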

[10] = BSK_hDFCGF_SRB: Viability Assessment in the BioMAP Diversity Plus: hDFCGF Assay (AID 2283061); settings: primary human foreskin fibroblasts;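 also: cells exposed to compound for 24 h before the read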
How it was run: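 SRB-based viability read on primary human skin fibroblasts at 24 h: TCA fixation, 0.1% dye, 560 nm. Gain or loss of signal is fitted against the DMSO negative control.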

[11] = read-out: TIMP metallopeptidase inhibitor 1 (TIMP1), TIMP1 (gene 7076); test: BSK_hDFCGF_TIMP1: BioMAP Diversity Plus: hDFCGF Assay for TIMP metallopeptidase inhibitor 1 (TIMP1) Biomarker Activity (AID 2283062); settings: primary human foreskin fibroblasts; actives raise or lower the signal
How it was run: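 Bidirectional curve fitting against DMSO baseline yielded this endpoint, based on ELISA detection of TIMP-1 in primary human foreskin fibroblasts exposed to compound for 24 h.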

[12] = read-out: Monokine induced gamma interferon (MIG), CXCL9 (gene 4283); test: BSK_hDFCGF_MIG: BioMAP Diversity Plus: hDFCGF Assay for Monokine induced gamma interferon (MIG) Biomarker Activity (AID 2283063); settings: primary human foreskin fibroblasts; actives raise or lower the signal
How it was run: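 Endpoint derived by bidirectional fitting relative to DMSO; MIG quantified via ELISA in primary human foreskin fibroblasts harvested 24 h after dosing.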

[13] = read-out: Matrix Metallopeptidase 1 (MMP1), MMP1 (gene 4312); test: BSK_hDFCGF_MMP1: BioMAP Diversity Plus: hDFCGF Assay for Matrix Metallopeptidase 1 (MMP1) Biomarker Activity (AID 2283064); settings: primary human foreskin fibroblasts; actives raise or lower the signal
How it was run: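 Primary human foreskin fibroblasts in the hDFCGF system were dosed with test chemical, and MMP1 was measured by ELISA 24 h later. Values come from bidirectional curve fitting against the DMSO baseline.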

[14] = read-out: Vascular cell adhesion molecule 1 (VCAM1), VCAM1 (gene 7412); test: BSK_hDFCGF_VCAM1: BioMAP Diversity Plus: hDFCGF Assay for Vascular cell adhesion molecule 1 (VCAM1) Biomarker Activity (AID 2283065); settings: primary human foreskin fibroblasts; actives raise or lower the signal;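 as to AC50: VCAM-1 protein level quantified by ELISA after 24 h chemical exposure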
How it was run: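 Measured after 24 h chemical treatment of primary human skin fibroblasts, VCAM-1 was detected by ELISA and concentration-response analysed in both directions versus DMSO vehicle.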

[15] = read-out: Plasminogen activator inhibitor-1 (PAI1), SERPINE1 (gene 5054); test: BSK_hDFCGF_PAI1: BioMAP Diversity Plus: hDFCGF Assay for Plasminogen activator inhibitor-1 (PAI1) Biomarker Activity (AID 2283066); settings: primary human foreskin fibroblasts; actives raise or lower the signal
How it was run: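 Primary dermal fibroblasts (human foreskin), hDFCGF system; compound 24 h; PAI-1 by ELISA; bidirectional fit vs DMSO control.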

[16] = read-out: Intercellular Adhesion Molecule 1 (ICAM1), ICAM1 (gene 3383); test: BSK_KF3CT_ICAM1: BioMAP Diversity Plus: KF3CT Assay for Intercellular Adhesion Molecule 1 (ICAM1) Biomarker Activity (AID 2283067); settings: primary human keratinocytes with fibroblasts; actives raise or lower the signal
How it was run: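 Bidirectional curve fitting against a DMSO baseline was applied to ICAM-1 ELISA signal from primary human skin co-cultures harvested 24 h after treatment, with SRB staining of parallel wells for overt cytotoxicity.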

[17] = read-out: Interferon-gamma inducible Protein 10 (IP10), CXCL10 (gene 3627); test: BSK_KF3CT_IP10: BioMAP Diversity Plus: KF3CT Assay for Interferon-gamma inducible Protein 10 (IP10) Biomarker Activity (AID 2283068); settings: primary human keratinocytes with fibroblasts; actives raise or lower the signal
How it was run: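 Signal is secreted/surface IP-10 by ELISA in a human primary skin co-culture of keratinocytes and foreskin fibroblasts, taken 24 h post-dosing; DMSO served as negative control.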

[18] = BSK_KF3CT_SRB: Viability Assessment in the BioMAP Diversity Plus: KF3CT Assay (AID 2283069); settings: primary human keratinocytes with fibroblasts;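 also: total protein by sulforhodamine B staining as a cytotoxicity measure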
How it was run: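 Human primary keratinocyte plus foreskin fibroblast co-culture exposed to chemicals for 24 h. Total protein measured by 0.1% sulforhodamine B staining after 10% TCA fixation, read at 560 nm; bidirectional fitting versus DMSO baseline.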

[19] = read-out: Interleukin-1 alpha (IL1a), IL1A (gene 3552); test: BSK_KF3CT_IL1a: BioMAP Diversity Plus: KF3CT Assay for Interleukin-1 alpha (IL1a) Biomarker Activity (AID 2283070); settings: primary human keratinocytes with fibroblasts; actives raise or lower the signal
How it was run: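 Human keratinocyte plus foreskin fibroblast primary co-culture, sampled 24 h after chemical dosing. IL-1a measured by ELISA; responses fitted bidirectionally against DMSO baseline (negative control), so gain or loss of signal both count.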

[20] = read-out: TIMP metallopeptidase inhibitor 2 (TIMP2), TIMP2 (gene 7077); test: BSK_KF3CT_TIMP2: BioMAP Diversity Plus: KF3CT Assay for TIMP metallopeptidase inhibitor 2 (TIMP2) Biomarker Activity (AID 2283071); settings: primary human keratinocytes with fibroblasts; actives raise or lower the signal
How it was run: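 Cells: human keratinocytes co-cultured with foreskin fibroblasts. Treat with chemical, 24 h. Measure TIMP-2 by ELISA; fit curves bidirectionally vs DMSO baseline.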

Measured: AC50

OC1CCCCC1
inactive: [1] | [2] | [3] | [4] | [5] | [6] | [7] | [8] | [9] | [10] | [11] | [12] | [13] | [14] | [15] | [16] | [17] | [18] | [19] | [20]

CCCCCCCCCCCCc1ccccc1S(=O)(=O)O
inactive: [1] | [3] | [6]
active: [2] 10.6 µM | [4] 11.2 µM | [5] 8.62 µM | [7] 13.5 µM | [8] 9.26 µM | [9] 11.4 µM | [10] 6.52 µM | [11] 11.9 µM | [12] 11.7 µM | [13] 7.55 µM | [14] 11.6 µM | [15] 6.87 µM | [16] 31.5 µM | [17] 13 µM | [18] 12.8 µM | [19] 29.9 µM | [20] 13.3 µM

NCC(F)(F)C(F)(F)C(F)(F)C(F)(F)C(F)(F)C(F)(F)C(F)(F)F
inactive: [1] | [2] | [3] | [4] | [5] | [6] | [7] | [8] | [9] | [10] | [11] | [12] | [13] | [14] | [15] | [16] | [17] | [18] | [19] | [20]

c1ccc2c(c1)Cc1ccccc1-2
inactive: [1] | [2] | [3] | [4] | [5] | [6] | [7] | [8] | [9] | [10] | [11] | [12] | [13] | [14] | [15] | [16] | [17] | [18] | [19] | [20]

Cc1cc(C)c(O)c(C)c1
inactive: [1] | [2] | [3] | [4] | [5] | [6] | [7] | [8] | [9] | [10] | [11] | [12] | [13] | [14] | [15] | [16] | [17] | [18] | [19] | [20]
